The source of these data is article PMC7862700, “An all-to-all approach to the identification of sequence-specific readers for epigenetic DNA modifications on cytosine”.

Holding throughout (experiment): DAPPL (digital affinity profiling via proximity ligation, sequencing); 10 mM Tris-HCl pH 7.5, 50 mM NaCl, 1 mM DTT, 4% glycerol, room temperature, 30 min; GST-TFs on glutathione beads, 16-mer random dsDNA library, 0.1% formaldehyde crosslink after washing; high values mean tight binding
What all share (details): protein: recombinant; tags: N-terminal GST; dsDNA, one strand shown

The target in one assay is T1, ETV2 (Homo sapiens, UniProt O00321 1-342).
T1 sequence: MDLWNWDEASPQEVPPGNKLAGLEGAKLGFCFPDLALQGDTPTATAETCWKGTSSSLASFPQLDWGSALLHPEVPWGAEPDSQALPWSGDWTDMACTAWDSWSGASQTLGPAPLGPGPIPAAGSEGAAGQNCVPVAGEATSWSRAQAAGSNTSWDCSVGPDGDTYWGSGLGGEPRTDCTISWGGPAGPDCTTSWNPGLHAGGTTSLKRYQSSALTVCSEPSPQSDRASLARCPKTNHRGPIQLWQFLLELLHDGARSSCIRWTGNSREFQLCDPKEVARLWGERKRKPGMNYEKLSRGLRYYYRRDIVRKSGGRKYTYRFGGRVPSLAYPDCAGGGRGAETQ
The essentials: (§1)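 The binding signal reported is, for every hexamer, its read frequency for a factor over its read frequency for the tag-only sample. Reads came from pools of yeast-expressed, GST-fused human transcription factors on glutathione beads, barcoded with DNA and mixed with that sample, which were incubated with 200 nmole of a random double-stranded 16-mer DNA library in Tris/NaCl/DTT/glycerol buffer at room temperature for 30 min. After washing, the pools were crosslinked with 0.1% formaldehyde, proximity-ligated with BsaI/T4 ligase for 1 h at 37 °C, PCR-amplified and sequenced on an Illumina NextSeq500.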

In the next assay the target is T2, ELF3 (Homo sapiens, UniProt P78545 1-371).
T2 sequence: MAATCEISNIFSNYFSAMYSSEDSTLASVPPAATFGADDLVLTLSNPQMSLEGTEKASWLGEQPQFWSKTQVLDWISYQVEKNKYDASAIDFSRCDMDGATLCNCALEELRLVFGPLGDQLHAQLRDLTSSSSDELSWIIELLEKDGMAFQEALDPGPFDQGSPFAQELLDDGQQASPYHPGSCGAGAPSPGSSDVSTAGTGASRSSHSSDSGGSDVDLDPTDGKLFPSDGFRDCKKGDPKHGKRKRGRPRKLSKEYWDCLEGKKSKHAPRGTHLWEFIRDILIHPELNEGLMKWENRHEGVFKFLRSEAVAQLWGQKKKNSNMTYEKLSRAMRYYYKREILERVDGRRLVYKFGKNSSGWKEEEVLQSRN
The method, boiled down: as §1

The target in the next assay is ETV1 (Homo sapiens, UniProt P50549 1-477). The method, boiled down:
as §1

For the next assay, the target named is T3, ERF (Homo sapiens, UniProt P50548 1-548).
T3 sequence: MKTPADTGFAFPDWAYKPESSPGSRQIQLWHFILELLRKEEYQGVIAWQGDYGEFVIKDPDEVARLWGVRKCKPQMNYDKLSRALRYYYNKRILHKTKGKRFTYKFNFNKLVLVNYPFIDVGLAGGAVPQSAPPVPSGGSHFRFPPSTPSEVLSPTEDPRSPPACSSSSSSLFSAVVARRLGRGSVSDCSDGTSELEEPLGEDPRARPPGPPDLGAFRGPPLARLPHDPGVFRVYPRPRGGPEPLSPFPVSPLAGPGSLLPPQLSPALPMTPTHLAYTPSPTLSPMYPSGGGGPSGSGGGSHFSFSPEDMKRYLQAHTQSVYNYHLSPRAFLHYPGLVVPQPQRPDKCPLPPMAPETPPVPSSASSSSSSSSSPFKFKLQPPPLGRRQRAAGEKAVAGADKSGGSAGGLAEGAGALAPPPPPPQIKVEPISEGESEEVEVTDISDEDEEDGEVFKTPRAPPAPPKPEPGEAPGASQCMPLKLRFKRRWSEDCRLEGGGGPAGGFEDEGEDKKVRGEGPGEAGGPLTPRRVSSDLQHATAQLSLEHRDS
The essentials:
as §1

In a further assay the target is T4, ETV3L (Homo sapiens, UniProt Q6ZN32 1-361).
T4 sequence: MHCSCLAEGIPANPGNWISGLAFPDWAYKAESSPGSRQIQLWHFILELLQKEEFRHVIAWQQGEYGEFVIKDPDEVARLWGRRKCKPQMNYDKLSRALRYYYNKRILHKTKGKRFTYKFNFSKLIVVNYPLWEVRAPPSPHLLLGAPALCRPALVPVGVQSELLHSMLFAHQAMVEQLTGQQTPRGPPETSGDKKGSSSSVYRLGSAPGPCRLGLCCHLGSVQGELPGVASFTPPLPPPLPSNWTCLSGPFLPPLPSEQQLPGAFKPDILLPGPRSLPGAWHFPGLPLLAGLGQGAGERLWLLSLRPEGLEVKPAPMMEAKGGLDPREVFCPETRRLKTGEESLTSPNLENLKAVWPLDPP
The essentials:
as §1

In a further assay the target is T5, ETS2 (Homo sapiens, UniProt P15036 1-469).
T5 sequence: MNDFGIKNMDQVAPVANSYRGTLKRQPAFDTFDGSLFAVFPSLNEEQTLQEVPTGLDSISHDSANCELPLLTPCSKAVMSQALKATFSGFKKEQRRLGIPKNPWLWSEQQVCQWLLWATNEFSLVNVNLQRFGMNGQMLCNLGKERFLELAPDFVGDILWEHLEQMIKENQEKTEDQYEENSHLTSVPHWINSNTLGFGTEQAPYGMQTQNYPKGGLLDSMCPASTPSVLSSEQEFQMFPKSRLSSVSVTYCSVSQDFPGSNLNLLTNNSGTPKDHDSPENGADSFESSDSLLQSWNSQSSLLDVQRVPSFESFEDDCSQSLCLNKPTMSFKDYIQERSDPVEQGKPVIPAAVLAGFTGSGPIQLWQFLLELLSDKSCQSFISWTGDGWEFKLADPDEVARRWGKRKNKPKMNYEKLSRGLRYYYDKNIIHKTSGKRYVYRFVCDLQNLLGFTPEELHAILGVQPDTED
The method, boiled down:
as §1

The next assay deals with T6, SPDEF (Homo sapiens, UniProt O95238 1-335).
T6 sequence: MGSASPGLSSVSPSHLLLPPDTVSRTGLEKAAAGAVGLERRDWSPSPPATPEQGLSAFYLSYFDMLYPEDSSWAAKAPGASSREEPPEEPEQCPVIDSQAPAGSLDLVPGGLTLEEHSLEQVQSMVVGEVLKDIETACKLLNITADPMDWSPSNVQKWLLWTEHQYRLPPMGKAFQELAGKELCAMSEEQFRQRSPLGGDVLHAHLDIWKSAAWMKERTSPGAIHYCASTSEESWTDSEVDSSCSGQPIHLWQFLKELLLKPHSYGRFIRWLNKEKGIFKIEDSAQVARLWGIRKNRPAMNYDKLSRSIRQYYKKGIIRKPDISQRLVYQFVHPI
The essentials:
as §1

The target of a further assay is T7, ETV7 (Homo sapiens, UniProt Q9Y603 1-341).
T7 sequence: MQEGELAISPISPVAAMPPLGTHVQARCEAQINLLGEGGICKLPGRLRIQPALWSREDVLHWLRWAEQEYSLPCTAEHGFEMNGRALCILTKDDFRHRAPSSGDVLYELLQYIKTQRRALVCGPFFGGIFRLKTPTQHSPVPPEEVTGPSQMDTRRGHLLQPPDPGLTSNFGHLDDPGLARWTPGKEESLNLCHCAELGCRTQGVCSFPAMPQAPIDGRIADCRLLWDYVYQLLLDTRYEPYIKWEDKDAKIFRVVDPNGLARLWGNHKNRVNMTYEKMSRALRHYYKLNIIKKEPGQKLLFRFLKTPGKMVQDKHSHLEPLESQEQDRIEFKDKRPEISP
The method, boiled down:
as §1

For the next assay, the target named is T8, ETV3 (Homo sapiens, UniProt P41162-2 1-143).
T8 sequence: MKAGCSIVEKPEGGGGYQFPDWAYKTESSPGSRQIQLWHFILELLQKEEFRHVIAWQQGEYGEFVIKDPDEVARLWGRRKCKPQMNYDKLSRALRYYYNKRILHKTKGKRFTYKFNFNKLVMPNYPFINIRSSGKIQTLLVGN
The essentials:
as §1

A further assay addresses ETV6 (Homo sapiens, UniProt P41212 1-452). The method, boiled down: as §1

Chain of ETV6 (P41212 whole entry): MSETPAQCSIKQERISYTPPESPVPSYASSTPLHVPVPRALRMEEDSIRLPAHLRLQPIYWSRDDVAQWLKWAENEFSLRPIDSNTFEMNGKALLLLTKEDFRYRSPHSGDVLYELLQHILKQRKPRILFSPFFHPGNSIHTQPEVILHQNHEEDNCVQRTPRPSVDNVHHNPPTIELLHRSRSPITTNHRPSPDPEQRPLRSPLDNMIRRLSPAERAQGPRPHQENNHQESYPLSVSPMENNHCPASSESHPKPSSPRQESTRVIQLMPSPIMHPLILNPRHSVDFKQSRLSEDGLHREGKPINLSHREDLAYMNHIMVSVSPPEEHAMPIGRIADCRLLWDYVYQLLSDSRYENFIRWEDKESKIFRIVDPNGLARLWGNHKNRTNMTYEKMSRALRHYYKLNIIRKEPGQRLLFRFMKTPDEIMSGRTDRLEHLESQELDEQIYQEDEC
Chain of ETV1 (P50549 whole entry): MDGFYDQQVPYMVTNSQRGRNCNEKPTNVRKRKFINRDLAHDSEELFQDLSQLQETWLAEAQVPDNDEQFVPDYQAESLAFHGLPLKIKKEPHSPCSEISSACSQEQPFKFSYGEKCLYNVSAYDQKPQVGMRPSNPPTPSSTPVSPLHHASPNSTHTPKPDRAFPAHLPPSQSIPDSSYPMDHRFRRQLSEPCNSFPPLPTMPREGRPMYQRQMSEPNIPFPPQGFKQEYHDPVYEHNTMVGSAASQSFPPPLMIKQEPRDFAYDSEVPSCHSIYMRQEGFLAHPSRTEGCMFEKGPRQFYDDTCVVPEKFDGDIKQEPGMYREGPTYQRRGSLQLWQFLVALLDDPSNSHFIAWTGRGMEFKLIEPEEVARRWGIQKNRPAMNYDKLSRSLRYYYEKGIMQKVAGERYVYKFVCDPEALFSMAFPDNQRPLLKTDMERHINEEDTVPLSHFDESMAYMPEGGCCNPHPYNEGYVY

As to CGTAAA, the binding signal with ETV2 was 1.21 fold enrichment (6-mer frequency, TF over GST control); with ELF3, 1.12 fold enrichment (6-mer frequency, TF over GST control); with ETV1, 1 fold enrichment (6-mer frequency, TF over GST control); in the assay with ERF, 1.09 fold enrichment (6-mer frequency, TF over GST control); with ETV3L it was 1.09 fold enrichment (6-mer frequency, TF over GST control); with ETS2 it was 1.14 fold enrichment (6-mer frequency, TF over GST control). Moreover, the binding signal is 1.09 fold enrichment (6-mer frequency, TF over GST control) with SPDEF; 1.08 fold enrichment (6-mer frequency, TF over GST control) with ETV7; 1.14 fold enrichment (6-mer frequency, TF over GST control) with ETV3; 1.17 fold enrichment (6-mer frequency, TF over GST control) with ETV6.
